Where “and” joins values, the source holds several entries; their conditions need not be identical. Equal entries are not always repeated. Screen size: about 5,500 compounds; about 2,000 (36%) were called active. Roughly 18% stayed inconclusive and do not appear here. No stated cut-off is given here; in the data, active means normalized growth mostly below about 0.91 (no sharp cut-off); inconclusive means no clear call, values can overlap the other calls; inactive means mostly above about 0.92. The list shows a part of the results.
Assay: chemical genetic growth profiling, strain panel (AID 1159580);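 further: tested at 20 µM; growth read once vehicle control cultures reached saturation at 30 °C; 1 = growth at the plate median or of vehicle wells; lower values mean less growth of the strain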
Details: S. cerevisiae deletion strains, growth OD

Measured: normalized growth

C=CC(C1=CC(=O)C(OC)=CC1=O)c1ccc(O)cc1 (configuration not stated)
inactive: locus YAL013W, strain DEP1, active compounds read low 1.04 | locus YAL021C, strain ccr4, active compounds read low 1.03 | locus YAL026C, strain drs2, active compounds read low 0.977 | locus YAL030W, strain snc1, active compounds read low 1.01 | locus YBL061C, strain skt5, active compounds read low 0.996 | locus YBR009C, strain hhf1, active compounds read low 0.99 | locus YBR021W, strain FUR4, active compounds read low 1.04 | locus YBR023C, strain chs3, active compounds read low 0.992 | locus YBR171W, strain sec66, active compounds read low 1.02 | locus YBR229C, strain ROT2, active compounds read low 0.945 | locus YBR231C, strain swc5, active compounds read low 0.989 | locus YBR279W, strain paf1, active compounds read low 1 | locus YCL011C, strain gbp2, active compounds read low 0.998 | locus YCL016C, strain dcc1, active compounds read low 0.99 | locus YCL029C, strain bik1, active compounds read low 0.987 | locus YCL069W, strain vba3, active compounds read low 1.01 | locus YCR088W, strain abp1, active compounds read low 1.02 | locus YDL005C, strain med2, active compounds read low 0.999 | locus YDL035C, strain GPR1, active compounds read low 0.974 | locus YDL040C, strain nat1, active compounds read low 0.999 | locus YDL074C, strain BRE1, active compounds read low 0.987 | locus YDL101C, strain DUN1, active compounds read low 0.986 | locus YDL185W, strain tfp1, active compounds read low 0.944 | locus YDL192W, strain arf1, active compounds read low 0.981 | locus YDR001C, strain nth1, active compounds read low 1.01 | locus YDR069C, strain doa4, active compounds read low 0.991 | locus YDR101C, strain arx1, active compounds read low 0.991 | locus YDR137W, strain rgp1, active compounds read low 0.989 | locus YDR150W, strain NUM1, active compounds read low 1.01 | locus YDR159W, strain sac3, active compounds read low 0.94 | locus YDR162C, strain NBP2, active compounds read low 0.942 | locus YDR195W, strain ref2 1.03 | locus YDR297W, strain sur2, active compounds read low 0.986 | locus YDR318W, strain mcm21, active compounds read low 0.953 | locus YDR334W, strain swr1, active compounds read low 1.02 | locus YDR335W, strain msn5, active compounds read low 1.01 | locus YDR388W, active compounds read low 0.964 | locus YDR392W, strain spt3, active compounds read low 0.825 | locus YDR502C, strain sam2, active compounds read low 0.967 | locus YEL003W, strain gim4, active compounds read low 0.979 | locus YEL037C, strain rad23, active compounds read low 1.01 | locus YEL061C, strain CIN8 (second series), active compounds read low 1.01 | locus YEL061C, strain CIN8, active compounds read low 0.992 | locus YER015W, strain faa2, active compounds read low 0.995 | locus YER016W, strain bim1, active compounds read low 1 | locus YER110C, active compounds read low 0.927 | locus YER111C, strain swi4, active compounds read low 0.998 | locus YER155C, strain BEM2 (second series), active compounds read low 0.891 | locus YER155C, strain BEM2, active compounds read low 1 | locus YER167W, strain BCK2, active compounds read low 0.973 | locus YFR010W, strain ubp6, active compounds read low 0.998 | locus YGL078C, strain dbp3, active compounds read low 0.985 | locus YGL086W, strain mad1, active compounds read low 1 | locus YGL167C, strain pmr1, active compounds read low 1.01 | locus YGL173C, strain kem1, active compounds read low 0.997 | locus YGL227W, strain vid30, active compounds read low 0.999 | locus YGL240W, strain doc1, active compounds read low 0.972 | locus YGL248W, strain PDE1, active compounds read low 0.992 | locus YGL253W, strain hxk2, active compounds read low 1.02 | locus YGR078C, strain PAC10, active compounds read low 1.01 | locus YGR135W, strain pre9, active compounds read low 0.963 | locus YGR252W, strain gcn5, active compounds read low 0.904 | locus YHR013C, strain ard1, active compounds read low 1.02 | locus YHR027C, strain rpn1, active compounds read low 0.995 | locus YHR030C, strain SLT2, active compounds read low 0.98 and 1.04 | locus YHR079C, strain IRE1 (second series), active compounds read low 0.982 | locus YHR079C, strain IRE1, active compounds read low 1.01 | locus YHR094C, strain hxt1, active compounds read low 0.96 | locus YHR129C, strain ARP1, active compounds read low 0.991 | locus YHR142W, strain chs7, active compounds read low 1.01 | locus YHR200W, strain rpn10, active compounds read low 0.965 | locus YIL066C, strain RNR3, active compounds read low 0.92 | locus YIL073C, strain SPO22, active compounds read low 0.964 | locus YIL125W, strain kgd1, active compounds read low 0.987 | locus YIR030C, strain dcg1, active compounds read low 0.991 | locus YJL092W, strain hpr5, active compounds read low 1 | locus YJL095W, strain BCK1 (second series), active compounds read low 0.998 | locus YJL095W, strain BCK1, active compounds read low 1.03 and 1.06 | locus YJL115W, strain asf1, active compounds read low 1.02 | locus YJL129C, strain trk1, active compounds read low 1.03 | locus YJL134W, strain LCB3, active compounds read low 0.978 | locus YJL154C, strain vps35, active compounds read low 1.01 | locus YJL164C, strain tpk1, active compounds read low 0.987 | locus YJL166W, strain qcr8, active compounds read low 1 | locus YJL168C, strain set2, active compounds read low 0.984 | locus YJL187C, strain SWE1 (second series), active compounds read low 0.997 | locus YJL187C, strain SWE1, active compounds read low 1 | locus YJR043C, strain POL32, active compounds read low 0.941 | locus YJR066W, strain TOR1, active compounds read low 0.983 | locus YJR075W, strain HOC1, active compounds read low 1.01 | locus YKL009W, strain mrt4, active compounds read low 0.957 | locus YKL068W, active compounds read low 0.971 | locus YKL085W, strain MDH1 (second series), active compounds read low 0.987 | locus YKL085W, strain MDH1, active compounds read low 0.987 | locus YKL160W, strain elf1, active compounds read low 0.985 | locus YKL190W, strain CNB1, active compounds read low 1.01 | locus YKR001C, strain vps1, active compounds read low 0.966 | locus YKR026C, strain gcn3, active compounds read low 1.01 | locus YKR091W, strain srl3, active compounds read low 1.01 | locus YLL001W, strain dnm1, active compounds read low 0.958 | locus YLL026W, active compounds read low 1 | locus YLL041C, strain sdh2, active compounds read low 1.01 | locus YLR027C, strain aat2, active compounds read low 1 | locus YLR039C, strain RIC1, active compounds read low 1.02 | locus YLR058C, strain SHM2, active compounds read low 0.925 | locus YLR102C, strain apc9, active compounds read low 0.984 | locus YLR113W, strain HOG1, active compounds read low 0.967 | locus YLR221C, strain rsa3, active compounds read low 0.989 | locus YLR258W, strain gsy2, active compounds read low 1.01 | locus YLR262C, strain YPT6 (second series), active compounds read low 0.996 | locus YLR262C, strain YPT6, active compounds read low 1.01 | locus YLR268W, strain sec22, active compounds read low 1.01 | locus YLR320W, strain mms22, active compounds read low 0.988 | locus YLR330W, strain CHS5, active compounds read low 1 | locus YLR342W, strain FKS1 (second series), active compounds read low 0.935 | locus YLR342W, strain FKS1, active compounds read low 0.987 | locus YLR357W, strain rsc2, active compounds read low 0.993 | locus YLR370C, strain arc18, active compounds read low 1.01 | locus YLR371W, strain rom2, active compounds read low 0.965 | locus YLR384C, strain iki3, active compounds read low 1.03 | locus YLR418C, strain cdc73, active compounds read low 0.933 | locus YML016C, strain PPZ1, active compounds read low 0.976 | locus YML032C, strain rad52, active compounds read low 0.947 | locus YML120C, strain ndi1, active compounds read low 1 | locus YML124C, strain tub3, active compounds read low 0.99 | locus YMR058W, strain fet3, active compounds read low 1.01 | locus YMR078C, strain ctf18, active compounds read low 0.989 | locus YMR125W, strain sto1, active compounds read low 1.02 | locus YMR129W, active compounds read low 1 | locus YMR205C, strain PFK2, active compounds read low 0.992 | locus YMR223W, strain ubp8, active compounds read low 0.967 | locus YMR231W, strain pep5, active compounds read low 1.01 | locus YMR263W, strain SAP30, active compounds read low 1.01 | locus YMR307W, strain GAS1, active compounds read low 1.06 | locus YNL067W, strain RPL9B, active compounds read low 1.06 | locus YNL071W, strain lat1, active compounds read low 1.01 | locus YNL153C, strain GIM3, active compounds read low 1.01 | locus YNL183C, strain NPR1, active compounds read low 0.983 | locus YNL209W, strain ssb2, active compounds read low 0.994 | locus YNL233W, strain BNI4, active compounds read low 1.01 | locus YNL248C, strain rpa49, active compounds read low 1 | locus YNL250W, strain rad50, active compounds read low 0.98 | locus YNL271C, strain bni1, active compounds read low 0.99 | locus YNL298W, strain CLA4, active compounds read low 0.961 | locus YNL307C, strain MCK1, active compounds read low 0.969 | locus YNL322C, strain KRE1 (second series), active compounds read low 0.981 | locus YNL322C, strain KRE1, active compounds read low 0.994 | locus YNR049C, strain mso1, active compounds read low 1.01 | locus YNR052C, strain pop2, active compounds read low 0.981 | locus YOL012C, strain htz1 1.04 | locus YOL147C, strain pex11, active compounds read low 0.969 | locus YOR001W, strain rrp6, active compounds read low 0.986 | locus YOR061W, strain CKA2, active compounds read low 0.954 | locus YOR069W, strain VPS5, active compounds read low 0.986 | locus YOR070C, strain gyp1, active compounds read low 0.982 | locus YOR080W, strain dia2, active compounds read low 0.992 | locus YOR083W, strain WHI5, active compounds read low 0.977 | locus YOR106W, strain vam3, active compounds read low 0.989 | locus YOR136W, strain idh2, active compounds read low 0.976 | locus YOR144C, strain elg1, active compounds read low 0.98 | locus YOR184W, strain ser1, active compounds read low 0.941 | locus YOR231W, strain MKK1, active compounds read low 1.03 | locus YOR265W, strain rbl2, active compounds read low 1 | locus YOR270C, strain vph1, active compounds read low 1.02 | locus YOR290C, strain snf2, active compounds read low 0.984 | locus YOR316C, strain cot1, active compounds read low 0.982 | locus YPL051W, strain arl3, active compounds read low 0.979 | locus YPL078C, strain atp4, active compounds read low 0.98 | locus YPL106C, strain sse1, active compounds read low 1.01 | locus YPL240C, strain hsp82, active compounds read low 1.01 | locus YPL241C, strain CIN2, active compounds read low 0.983 | locus YPL256C, strain CLN2, active compounds read low 1.06 | locus YPR119W, strain clb2, active compounds read low 0.99 | locus YPR141C, strain kar3, active compounds read low 0.984 | locus YPR163C, strain tif3, active compounds read low 0.979 | locus YPR167C, strain met16, active compounds read low 0.974 | strain wtn01, active compounds read low 0.994

— PubChem BioAssay AID1159580 (chemical genetic matrix, 2015)
